# From PubChem BioAssay (NCATS)
# Several values for one entry are separate records, joined by “and”; a condition that tells them apart may be missing. Equal entries are not always repeated. Results filed as inconclusive are left out. Where a call stands in place of a potency, no number is given. Values without a mark were called inactive. Activity calls are given as the source filed them. Unless noted, calls come from the whole dose curve; as a rule, active = well fitted curve in the direction sought with a large enough effect; inconclusive = small, poorly fitted or top-dose-only effect, or another doubt; inactive = no such curve, though single readings can be large; an effect the other way counts as inactive or inconclusive. Where a SMILES comes first, the peptide text is derived from it. [ ]: non-standard residue; d: D form. pGlu = O=C1CC[C@@H](C(=O)O)N1; Thz = O=C(O)[C@@H]1CSCN1
# What was measured:
# [1] = Primary qHTS for small molecule stabilizers of the endoplasmic reticulum resident proteome: Secreted ER Calcium Modulated Protein (SERCaMP) assay (AID 1508630); note: potency is the fitted concentration of half-maximal effect
# Outline: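 GLuc-SERCaMP-expressing SH-SY5Y cells, pretreated 16 h with compound, are challenged with thapsigargin to empty ER calcium stores; after 4 h, coelenterazine is added directly to the medium and luminescence is imaged.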
# [2] = target: Papain (Carica papaya) (UniProt P00784); test: Primary qHTS assay for inhibitors of the protease papain (AID 1645873);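 note: papain turnover of Z-FR-AMC read as the AMC fluorescence gain over 10 min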; note: potency is the fitted concentration of half-maximal effect
# Papain (Carica papaya), sequence (P00784 whole entry, looked up): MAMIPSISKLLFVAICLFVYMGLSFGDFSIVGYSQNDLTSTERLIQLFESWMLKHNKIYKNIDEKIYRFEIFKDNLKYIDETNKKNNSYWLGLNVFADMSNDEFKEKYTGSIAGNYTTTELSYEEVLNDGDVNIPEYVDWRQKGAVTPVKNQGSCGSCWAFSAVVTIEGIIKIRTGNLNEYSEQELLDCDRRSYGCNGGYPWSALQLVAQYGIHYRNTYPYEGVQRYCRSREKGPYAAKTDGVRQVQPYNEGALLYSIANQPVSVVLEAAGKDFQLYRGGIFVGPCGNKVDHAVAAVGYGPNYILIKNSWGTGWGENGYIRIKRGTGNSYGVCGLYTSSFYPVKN
# [3] = target: Calcium and integrin-binding protein 1 (Homo sapiens) (UniProt Q99828); test: Primary qHTS for Identification of Calcium Integrin Binding Protein 1 (CIB1) Competitor (AID 1508620);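 note: GST tagged CIB1 binding a fluorescein labelled alphaIIb integrin peptide tracer; top concentration of the series differs between compounds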
# Calcium and integrin-binding protein 1 (Homo sapiens), sequence (Q99828 whole entry, looked up): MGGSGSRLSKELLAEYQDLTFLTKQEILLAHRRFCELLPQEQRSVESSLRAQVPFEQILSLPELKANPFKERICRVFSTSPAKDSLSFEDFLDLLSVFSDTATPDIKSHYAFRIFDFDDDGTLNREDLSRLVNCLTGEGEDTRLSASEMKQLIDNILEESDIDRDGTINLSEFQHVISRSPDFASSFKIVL
# Outline: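 Fluorescence polarization competition: CIB1-GST (1 uM final) preincubated with compound 15 min at room temperature, then FITC-labeled alphaIIb peptide (100 nM final) added for another 15 min. Polarization read at Ex 480/Em 540.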
# [4] = Primary qHTS for inhibitors of nuclear receptor binding SET domain protein 2 (NSD2) in an isogenic RCH-ACV NSD2 p.E1099K mutant (9B) (AID 1645876); note: nearly all actives have a fitted effect of over 70% in size; note: potency is the fitted concentration of half-maximal effect
# [5] = Primary qHTS for inhibitors of nuclear receptor binding SET domain protein 2 (NSD2) in an RCH-ACV wild type WT cells (2C) (AID 1645877); note: nearly all actives have a fitted effect of over 70% in size; note: potency is the fitted concentration of half-maximal effect
# [6] = target: Rap guanine nucleotide exchange factor 3 (Homo sapiens) (UniProt O95398); test: Confirmatory qHTS for antagonist of cAMP-regulated guanine nucleotide exchange factor 3 (EPAC1) (AID 1645880); note: nearly all actives have a fitted effect of over 55% in size
# Rap guanine nucleotide exchange factor 3 (Homo sapiens), sequence (O95398 whole entry, looked up): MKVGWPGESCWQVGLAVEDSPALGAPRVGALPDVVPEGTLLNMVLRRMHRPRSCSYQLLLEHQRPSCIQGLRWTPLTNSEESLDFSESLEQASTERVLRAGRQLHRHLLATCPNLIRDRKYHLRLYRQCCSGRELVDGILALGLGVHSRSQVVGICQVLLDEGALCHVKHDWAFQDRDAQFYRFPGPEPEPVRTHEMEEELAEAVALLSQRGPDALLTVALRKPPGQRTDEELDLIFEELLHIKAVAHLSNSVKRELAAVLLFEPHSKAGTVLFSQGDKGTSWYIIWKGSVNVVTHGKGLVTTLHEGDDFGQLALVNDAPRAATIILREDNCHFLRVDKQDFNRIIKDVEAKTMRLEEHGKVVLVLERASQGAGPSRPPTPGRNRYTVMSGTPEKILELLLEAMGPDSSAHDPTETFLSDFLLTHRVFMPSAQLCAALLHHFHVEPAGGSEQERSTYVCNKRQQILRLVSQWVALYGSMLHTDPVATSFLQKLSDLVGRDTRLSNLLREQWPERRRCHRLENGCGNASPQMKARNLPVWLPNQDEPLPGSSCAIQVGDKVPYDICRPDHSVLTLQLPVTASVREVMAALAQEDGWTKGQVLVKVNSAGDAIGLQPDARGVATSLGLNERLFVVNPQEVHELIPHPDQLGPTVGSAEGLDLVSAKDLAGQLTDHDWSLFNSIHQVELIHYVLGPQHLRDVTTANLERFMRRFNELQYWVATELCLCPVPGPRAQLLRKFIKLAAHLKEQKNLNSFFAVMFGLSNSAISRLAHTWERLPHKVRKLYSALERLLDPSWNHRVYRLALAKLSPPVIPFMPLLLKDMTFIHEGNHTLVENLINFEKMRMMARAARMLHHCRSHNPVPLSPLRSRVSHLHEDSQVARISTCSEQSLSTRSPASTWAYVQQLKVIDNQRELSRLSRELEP
# Outline: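 Nucleotide exchange uses 100 nM EPAC1, 250 nM RAP1B-BODIPY-GDP and 50 uM GDP, with compounds in a concentration-titration series. After 5 min at room temperature, fluorescence (480 nm ex/540 nm em) is read every 5 min for 30 min. Data are normalized to control ATA and DMSO.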
# [7] = target: Rap guanine nucleotide exchange factor 3 (Homo sapiens) (UniProt O95398); test: Confirmatory qHTS for agonist of cAMP-regulated guanine nucleotide exchange factor 3 (EPAC1) (AID 1645881); note: nearly all actives have a fitted effect of over 75% in size; note: potency is the fitted concentration of half-maximal effect
# [8] = target: Rap guanine nucleotide exchange factor 4 (Homo sapiens) (UniProt Q8WZA2); test: Confirmatory qHTS for agonist of cAMP-regulated guanine nucleotide exchange factor 4 (EPAC2) (AID 1645884);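 note: nucleotide exchange releases bodipy-GDP from Rap1 and this lowers its fluorescence; nearly all actives have a fitted effect of over 65% in size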; note: potency is the fitted concentration of half-maximal effect
# Rap guanine nucleotide exchange factor 4 (Homo sapiens), sequence (Q8WZA2 whole entry, looked up): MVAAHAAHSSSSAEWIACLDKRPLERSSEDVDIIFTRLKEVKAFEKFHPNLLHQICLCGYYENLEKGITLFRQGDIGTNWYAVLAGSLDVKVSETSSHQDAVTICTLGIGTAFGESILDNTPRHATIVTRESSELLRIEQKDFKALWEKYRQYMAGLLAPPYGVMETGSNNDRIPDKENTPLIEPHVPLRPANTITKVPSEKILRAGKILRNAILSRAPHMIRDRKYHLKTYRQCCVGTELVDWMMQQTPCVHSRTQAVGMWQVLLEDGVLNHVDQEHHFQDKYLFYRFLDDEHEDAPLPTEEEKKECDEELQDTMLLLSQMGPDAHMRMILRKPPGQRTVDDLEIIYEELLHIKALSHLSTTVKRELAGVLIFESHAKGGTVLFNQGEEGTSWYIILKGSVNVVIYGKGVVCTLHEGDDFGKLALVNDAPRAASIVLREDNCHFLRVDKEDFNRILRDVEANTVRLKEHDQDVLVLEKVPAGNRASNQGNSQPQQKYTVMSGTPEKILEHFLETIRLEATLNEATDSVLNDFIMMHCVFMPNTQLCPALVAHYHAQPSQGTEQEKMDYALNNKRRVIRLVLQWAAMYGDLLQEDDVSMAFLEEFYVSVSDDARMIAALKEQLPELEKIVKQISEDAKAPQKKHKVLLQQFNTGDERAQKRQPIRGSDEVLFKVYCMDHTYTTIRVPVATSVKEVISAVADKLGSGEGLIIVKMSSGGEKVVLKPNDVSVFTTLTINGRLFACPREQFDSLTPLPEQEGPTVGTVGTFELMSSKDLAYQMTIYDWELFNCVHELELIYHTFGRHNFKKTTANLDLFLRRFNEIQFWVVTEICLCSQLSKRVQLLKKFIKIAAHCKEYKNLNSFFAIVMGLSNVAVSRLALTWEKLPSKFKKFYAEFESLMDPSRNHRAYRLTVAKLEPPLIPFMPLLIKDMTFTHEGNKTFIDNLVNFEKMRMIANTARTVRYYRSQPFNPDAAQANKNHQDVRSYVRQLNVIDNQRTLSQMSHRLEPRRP
# [9] = Confirmatory qHTS for small molecule stabilizers of the endoplasmic reticulum resident proteome: Secreted ER Calcium Modulated Protein (SERCaMP) assay (AID 1508628); note: nearly all actives have a fitted effect of over 40% in size; note: potency is the fitted concentration of half-maximal effect
# Outline: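 We seeded SH-SY5Y-GLuc-SERCaMP cells, added compounds (three concentrations in the primary run, eleven up to 76.6 uM in confirmation), incubated 16 h, depleted ER calcium with thapsigargin, and read luciferase 4 h later.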
# [10] = Cell Viability qHTS for small molecule stabilizers of the endoplasmic reticulum resident proteome (AID 1508629); conditions: cell viability counter-screen, 100 nM thapsigargin for final 4 h;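 note: human SH-SY5Y neuroblastoma cells carrying the GLuc-SERCaMP reporter; compound exposure about 46 h in total before the viability read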
# [11] = A High-Content qHTS Against Drug Library for the Identification of Small Molecules that Inhibit DYT1 Early Onset Primary Dystonia-Associated Cell Pathology (AID 1645839; calls by dose curve; note: potency is the fitted concentration of half-maximal effect)
# Outline: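 Readout: %pathology, the punctate EGFP-TorsinA distribution from imaging, as the primary channel and cell count as the toxicity counterscreen. HEK293 Flp-In cells expressing delE TorsinA were induced with tetracycline and treated with compound for 48 h.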
# [12] = Counterscreen qHTS for small molecule stabilizers of the endoplasmic reticulum resident proteome: GLuc-NoTag assay (AID 1508627);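 note: SH-SY5Y cells given compound then 100 nM thapsigargin to empty ER calcium; series mostly up to about 76 µM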
# Outline: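 SH-SY5Y cells stably expressing constitutively secreted GLuc (no SERCaMP tag) were pre-incubated 5 h, treated with compound for 19 h, then 100 nM thapsigargin for 4 h at 37C; medium GLuc read by coelenterazine luminescence.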
# [13] = target: Cytochrome P450 2C9 (Homo sapiens) (UniProt P11712); test: Cytochrome P450 family 2 subfamily C member 9 (CYP2C9) small molecule antagonists: luciferase biochemical (cell-free) qHTS assay (AID 1645842; active = well fitted curve in the direction sought with a large enough effect in the repeat runs; an effect the other way counts as inactive or inconclusive; note: nearly all actives have a fitted effect of over 55% in size; note: potency is the fitted concentration of half-maximal effect)
# Cytochrome P450 2C9 (Homo sapiens), sequence (P11712 whole entry, looked up): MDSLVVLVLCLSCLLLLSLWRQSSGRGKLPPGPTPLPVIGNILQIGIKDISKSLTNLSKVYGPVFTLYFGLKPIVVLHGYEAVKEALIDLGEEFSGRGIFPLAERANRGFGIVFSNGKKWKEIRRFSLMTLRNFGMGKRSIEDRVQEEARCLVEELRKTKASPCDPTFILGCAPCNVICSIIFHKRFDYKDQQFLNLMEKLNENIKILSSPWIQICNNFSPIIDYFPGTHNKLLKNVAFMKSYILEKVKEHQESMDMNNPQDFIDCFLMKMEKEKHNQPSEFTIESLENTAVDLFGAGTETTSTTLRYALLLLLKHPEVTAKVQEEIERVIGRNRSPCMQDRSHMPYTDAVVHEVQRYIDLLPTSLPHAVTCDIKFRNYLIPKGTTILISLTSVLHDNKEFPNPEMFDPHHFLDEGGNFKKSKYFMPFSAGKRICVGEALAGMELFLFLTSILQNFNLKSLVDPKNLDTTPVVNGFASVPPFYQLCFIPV
# Outline: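 Luminescence, after 20 min with luciferin detection reagent, reflected CYP2C9 turnover during a 1 h NADPH-driven reaction at 37C. Enzyme-substrate mix contained 0.4% bovine serum albumin and was preincubated with compound 10 min at room temperature.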
# [14] = target: Cytochrome P450 2D6 (Homo sapiens) (UniProt P10635); test: Cytochrome P450 family 2 subfamily D member 6 (CYP2D6) small molecule antagonists: luciferase biochemical (cell-free) qHTS assay (AID 1645840; active = well fitted curve in the direction sought with a large enough effect in the repeat runs; an effect the other way counts as inactive or inconclusive; note: series mostly up to about 57 µM; nearly all actives have a fitted effect of over 55% in size)
# Cytochrome P450 2D6 (Homo sapiens), sequence (P10635 whole entry, looked up): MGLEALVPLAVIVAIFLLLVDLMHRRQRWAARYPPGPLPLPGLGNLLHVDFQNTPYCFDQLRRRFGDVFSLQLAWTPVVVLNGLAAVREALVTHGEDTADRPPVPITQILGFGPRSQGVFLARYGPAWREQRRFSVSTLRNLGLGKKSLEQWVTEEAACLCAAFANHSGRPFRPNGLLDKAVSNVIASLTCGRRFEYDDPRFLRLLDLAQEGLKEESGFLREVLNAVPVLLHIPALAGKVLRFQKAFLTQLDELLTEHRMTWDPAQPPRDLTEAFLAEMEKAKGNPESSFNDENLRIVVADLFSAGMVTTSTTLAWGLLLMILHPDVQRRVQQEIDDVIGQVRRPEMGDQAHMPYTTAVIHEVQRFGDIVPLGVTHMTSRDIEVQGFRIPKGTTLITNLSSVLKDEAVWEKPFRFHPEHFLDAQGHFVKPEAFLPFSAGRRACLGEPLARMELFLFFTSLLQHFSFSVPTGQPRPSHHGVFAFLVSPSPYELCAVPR
# Outline: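 P450-Glo luminescent screen: recombinant CYP2D6 enzyme–proluciferin substrate mix preincubated with compound 10 min at room temperature, then NADPH regeneration added for 1 h at room temperature. Detection reagent added for 20 min; luciferin light read as relative luminescence units.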
# [15] = target: Cytochrome P450 3A4 (Homo sapiens) (UniProt P08684); test: Cytochrome P450 family 3 subfamily A member 4 (CYP3A4) small molecule antagonists: luciferase qHTS assay (AID 1645841; active = well fitted curve in the direction sought with a large enough effect in the repeat runs; an effect the other way counts as inactive or inconclusive; note: nearly all actives have a fitted effect of over 45% in size)
# Cytochrome P450 3A4 (Homo sapiens), sequence (P08684 whole entry, looked up): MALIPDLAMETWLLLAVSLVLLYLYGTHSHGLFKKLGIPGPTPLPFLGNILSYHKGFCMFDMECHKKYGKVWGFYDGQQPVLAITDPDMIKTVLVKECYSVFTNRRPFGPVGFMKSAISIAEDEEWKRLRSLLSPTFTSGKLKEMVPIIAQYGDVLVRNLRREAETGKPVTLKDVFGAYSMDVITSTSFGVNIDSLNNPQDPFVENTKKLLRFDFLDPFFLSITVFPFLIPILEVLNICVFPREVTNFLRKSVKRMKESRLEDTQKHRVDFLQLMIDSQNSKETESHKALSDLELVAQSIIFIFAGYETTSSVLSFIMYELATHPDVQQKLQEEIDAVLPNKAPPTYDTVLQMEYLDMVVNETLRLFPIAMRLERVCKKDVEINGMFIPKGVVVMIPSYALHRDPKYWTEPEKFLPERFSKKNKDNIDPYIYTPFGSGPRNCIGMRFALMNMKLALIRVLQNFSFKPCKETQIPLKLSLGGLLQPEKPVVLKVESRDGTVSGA
# Outline: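 P450-Glo CYP3A4 enzyme with proluciferin substrate was preincubated with DMSO-dissolved compounds for 10 min at room temperature. NADPH regeneration solution started a 1 h reaction. Detection reagent stopped it, and luminescence was read after 20 min.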
smiles,measurement,setting,value
O=C1NC(=O)c2c1c(-c1ccccc1)cc1[nH]c3ccc(O)cc3c21,Potency,[1],inactive
same,Potency,[2],inactive
COc1cc(/C=C/C(=O)N2CCN(CC(=O)N3CCCC3)CC2)cc(OC)c1OC,Potency,[3],inactive
same,Potency,[4],inactive
same,Potency,[5],inactive
COc1ccc(Br)cc1S(=O)(=O)NC(=O)/C=C/c1ccccc1Cc1ccc2ccccc2c1,Potency,[2],inactive
CCOC(=O)N1CCN(/[N+]([O-])=N/Oc2ccc([N+](=O)[O-])cc2[N+](=O)[O-])CC1,Potency,[1],inactive
same,Potency,[2],inactive
same,Potency,[4],7.42 µM (active)
same,Potency,[5],5.9 µM (active)
c1cnc2c(c1)ccc1cccnc12,Potency,[1],inactive
same,Potency,[2],15.8 µM (active)
CC(=O)[C@]1(O)Cc2c(O)c3c(c(O)c2[C@@H](O[C@H]2C[C@H](N)[C@H](O)[C@H](C)O2)C1)C(=O)c1c(O)cccc1C3=O,Potency,[6],inactive
same,Potency,[7],70.6 µM (active)
same,Potency,[8],79.3 µM (active)
Oc1ccccc1O,Potency,[9],7.08 µM (active)
same,max response,[10],-15.9%
same,Potency,[1],25.1 µM (active)
same,Potency,[2],inactive
CC1(C)[C@@H](O[C@H]2O[C@H](C(=O)O)[C@@H](O)[C@H](O)[C@H]2O[C@@H]2O[C@H](C(=O)O)[C@@H](O)[C@H](O)[C@H]2O)CC[C@]2(C)[C@H]3C(=O)C=C4[C@@H]5C[C@@](C)(C(=O)O)CC[C@]5(C)CC[C@@]4(C)[C@]3(C)CC[C@@H]12,Potency,[3],inactive
same,Potency,[4],inactive
same,Potency,[5],inactive
Nc1ccn([C@@H]2O[C@H](CO)[C@@H](O)[C@@H]2O)c(=O)n1,Potency,[2],inactive
CN1[C@@H]2CC[C@H]1CC(OC(c1ccccc1)c1ccccc1)C2 (some centres undefined),Potency,[3],inactive
same,Potency,[4],inactive
CC1(C)S[C@@H]2[C@H](NC(=O)[C@H](NC(=O)N3CCN(S(C)(=O)=O)C3=O)c3ccccc3)C(=O)N2[C@H]1C(=O)O,Potency,[3],inactive
same,Potency,[4],inactive
same,Potency,[5],inactive
CCCCCCCCCCCCCCCCCC(=O)O,Potency,[11],inactive
same,Potency,[4],inactive
same,Potency,[5],inactive
COCCOc1cc2ncnc(Cl)c2cc1OCCOC,Potency,[2],inactive
COc1ccccc1CN[C@@H]1CCCN[C@@H]1c1ccccc1,Potency,[2],inactive
CC(=O)O[C@H]1C[C@@]2(C)[C@@H](C[C@@H](O)[C@H]3[C@@]4(C)CC[C@@H](O)[C@@H](C)[C@@H]4CC[C@@]32C)/C1=C(\CCC=C(C)C)C(=O)O,Potency,[3],inactive
same,Potency,[4],inactive
same,Potency,[5],inactive
O=C1CC[C@@H](C(=O)N2CSC[C@H]2C(=O)O)N1 ([pGlu]-[Thz]-OH),Potency,[3],inactive
same,Potency,[4],inactive
same,Potency,[5],inactive
O=C1CN(/N=C/c2ccc(-c3ccc([N+](=O)[O-])cc3)o2)C(=O)N1,Potency,[12],inactive
same,Potency,[9],11.2 µM (active)
same,max response,[10],25.5%
Nc1ccc([N+](=O)[O-])cc1O,Potency,[3],inactive
same,Potency,[13],39.9 µM (active)
same,Potency,[4],6.86 µM (active)
same,Potency,[5],7.7 µM (active)
Oc1c(Br)cc(Br)c2cccnc12,Potency,[1],inactive
same,Potency,[11],5.62 µM (active)
same,Potency,[14],inactive
same,outcome,[15],inactive
same,Potency,[13],inactive
same,Potency,[4],3.76 µM (active)
same,Potency,[5],3.35 µM (active)
C=CCc1cccc(/C=N/NC(=O)CN2CCN(Cc3ccccc3)CC2)c1O,Potency,[1],inactive
same,Potency,[4],7.42 µM (active)
same,Potency,[5],7.42 µM (active)
COc1ccc(/C=C2\COc3ccc(C)cc3C2=O)cc1O,Potency,[2],inactive
CCC(CO)Nc1nc(NCc2ccccc2)c2ncn(C(C)C)c2n1 (centres undefined),Potency,[2],inactive
COC(=O)[C@H]1[C@H]2C[C@@H]3c4[nH]c5cc(OC)ccc5c4CCN3C[C@H]2C[C@@H](OC(=O)/C=C/c2cc(OC)c(OC)c(OC)c2)[C@@H]1OC,Potency,[3],inactive
same,Potency,[5],inactive
same,Potency,[6],inactive
same,Potency,[7],inactive
Cc1onc(-c2c(F)cccc2Cl)c1C(=O)N[C@@H]1C(=O)N2[C@@H]1SC(C)(C)[C@@H]2C(=O)O,Potency,[3],inactive
same,Potency,[4],inactive
same,Potency,[5],inactive
O=C1NC(O)=NC1(c1ccccc1)c1ccccc1,Potency,[14],inactive
same,Potency,[2],inactive
CC1(C)S[C@@H]2[C@H](NC(=O)[C@H](N)c3ccc(O)cc3)C(=O)N2[C@H]1C(=O)O,Potency,[3],inactive
same,Potency,[4],inactive
same,Potency,[5],inactive
COc1cc(/C=C/C(=O)CC(=O)/C=C/c2ccc(O)c(OC)c2)ccc1O,Potency,[9],inactive
same,Potency,[4],11.8 µM (active)
same,Potency,[5],8.33 µM (active)
CC1(C)[C@@H](O)CC[C@]2(C)[C@H]3C(=O)C=C4[C@@H]5C[C@@](C)(C(=O)O)CC[C@]5(C)CC[C@@]4(C)[C@]3(C)CC[C@@H]12,Potency,[3],inactive
same,Potency,[4],inactive
same,Potency,[5],inactive
same,Potency,[6],inactive
same,Potency,[7],inactive
same,Potency,[8],inactive
CC[C@H]1OC(=O)[C@H](C)[C@@H](O[C@H]2C[C@@](C)(OC)[C@@H](O)[C@H](C)O2)[C@H](C)[C@@H](O[C@@H]2O[C@H](C)C[C@H](N(C)C)[C@H]2O)[C@](C)(O)C[C@@H](C)C(=O)[C@H](C)[C@@H](O)[C@]1(C)O,Potency,[4],inactive
same,Potency,[5],inactive
Oc1cc(O)cc(/C=C/c2ccc(O)c(O)c2)c1,Potency,[9],inactive
same,Potency,[2],22.4 µM (active)
same,Potency,[4],6.51 µM (active)
same,Potency,[5],7.31 µM (active)
C=CCN1C(=O)C(CC(C)C)NC1=S (centres undefined),Potency,[13],23.9 µM (active)
COc1cc(CNC(=O)CCCC/C=C/C(C)C)ccc1O,Potency,[3],inactive
same,Potency,[4],7.28 µM (active) and 4.68 µM (active)
same,Potency,[5],7.28 µM (active) and 4.17 µM (active)
C[C@H](O)[C@H](O)[C@H]1CNc2nc(N)[nH]c(=O)c2N1,Potency,[3],inactive
same,Potency,[4],inactive
same,Potency,[5],inactive
O=C(Nc1ccncc1)c1cc([N+](=O)[O-])ccc1Cl,Potency,[1],inactive
same,Potency,[2],inactive
